Screening results deposited in PubChem BioAssay by NMMLSC.
In the library only some 1.2% were active in any assay of this set; here they are far more common.
RGS8-Gao = modulates binding of RGS8 to human Galphao | AID 1423 | P09471 | response (percent of control binding), % at 10 µM | 0.34% of 220,000 active | multiplexed bead flow cytometry; actives lie on both sides; in the data active = response below about 60% or above about 140%; inactive = in between;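 note: Galphao activated as the GDP aluminium fluoride complex binding bead-coupled RGS8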
GSH bead fluor = GSH bead compound fluorescence profile; fluorescence (KMESF) at 10 µM; 0.25% of 190,000 active; AID 1776; GSH beads flow cytometry, compound fluorescence 488/530 nm; hits give high values; in the data active = fluorescence above about 89;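 note: glutathione beads carrying GST-tagged Bcl family fusion proteins plus one bare bead set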
RGS4-Gao reg = human RGS4-Galphao interaction regulation | 0.33% of 220,000 active | Multiplexed bead flow cytometry, RGS4-Galphao binding; actives lie on both sides | AID 1415 | binding response (% of control), % at 10 µM; in the data active = binding response below about 49% or above about 150%; inactive = in between;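 note: fluorescent Galphao activated with aluminum fluoride binding bead-coupled RGS4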
RGS7-Gao reg = regulators of human RGS7-Galphao interaction. P09471. Multiplexed bead flow cytometry, RGS7-Galphao binding; actives lie on both sides. binding response (% of control), % at 10 µM. 0.35% of 220,000 active; in the data active = binding response below about 49% or above about 150%; inconclusive = no clear call, values can overlap the other calls; inactive = in between;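 note: fluorescent Galphao held in activated GDP-AlF4 state binding bead-coupled RGS7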
RGS16-Gao = modulates binding between human RGS16 and Galphao. O15492+P09471. bead-based flow cytometry RGS16-Galphao binding, fluorescence; actives lie on both sides. binding response (% of control), % at 10 µM. 0.38% of 220,000 active;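 note: Galphao activated by GDP with aluminum fluoride before binding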
Target sequence (O15492 whole entry, looked up): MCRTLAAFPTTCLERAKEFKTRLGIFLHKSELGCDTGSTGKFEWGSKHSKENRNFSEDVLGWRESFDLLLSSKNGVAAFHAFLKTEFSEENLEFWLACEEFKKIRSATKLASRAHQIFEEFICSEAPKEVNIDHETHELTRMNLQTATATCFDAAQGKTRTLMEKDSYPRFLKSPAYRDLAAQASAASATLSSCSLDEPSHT
Target sequence (P09471 whole entry, looked up): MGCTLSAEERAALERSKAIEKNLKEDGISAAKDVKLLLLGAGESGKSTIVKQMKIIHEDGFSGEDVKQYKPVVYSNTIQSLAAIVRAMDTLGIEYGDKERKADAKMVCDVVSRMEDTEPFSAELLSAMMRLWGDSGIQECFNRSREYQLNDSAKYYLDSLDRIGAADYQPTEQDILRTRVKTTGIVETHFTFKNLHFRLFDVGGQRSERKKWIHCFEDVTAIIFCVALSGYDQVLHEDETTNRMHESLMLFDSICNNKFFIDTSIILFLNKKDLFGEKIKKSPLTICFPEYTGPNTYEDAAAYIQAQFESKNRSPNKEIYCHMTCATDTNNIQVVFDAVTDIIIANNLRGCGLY
Avidin bead fluor = avidin bead compound fluorescence profile; Avidin beads, compound fluorescence 488/530 nm, flow cytometry; hits give high values; fluorescence (KMESF) at 10 µM; 0.38% of 220,000 active; in the data active = fluorescence above about 47
RGS4-Gao HTS = regulators of human RGS4-Galphao interaction. 99% of 1,600 active. RGS4–Galpha-o binding response, % at 10 µM. AID 1504. shares compounds with RGS16-Gao. multiplexed bead flow cytometry, RGS–Galpha-o binding;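 note: fluorescently labeled Galpha-o bound to GDP with aluminium fluoride binding biotinylated RGS beads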
Avidin counter = counter-screen: compounds disrupting biotin binding to avidin beads; streptavidin beads, fluorescein-biotin binding, flow cytometry; 1,700 tested, under 10 active; shares compounds with RGS16-Gao; AID 1783; inhibition, % at 10 µM;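 active = inhibition above 50%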;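 note: median green fluorescence of gated singlet beads compared with DMSO control wells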
RGS8-Gao confirm = RGS8-Galphao interaction regulation, single point confirmation. shares compounds with RGS16-Gao. bead-based flow cytometry RGS8-Galphao binding, fluorescence; actives lie on both sides. binding response (% of control), % at 10 µM. 3% of 1,700 active. AID 1836; in the data active = binding response below about 72% or above about 130%; inactive = in between;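 note: Galphao activated as GDP AlF4 complex before binding bead RGS8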
RGS7-Gao single = RGS7-Galphao interaction regulation, single point confirmation. shares compounds with RGS16-Gao. bead-based flow cytometry RGS7-Galphao binding; actives lie on both sides. response (percent of control binding), % at 10 µM. 7.8% of 1,700 active. AID 1837; in the data active = response below about 75% or above about 130%; inactive = in between;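 note: fluorescent Galphao activated with GDP and aluminum fluoride binding bead-coupled RGS7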
RGS16-Gao conf = RGS16-Galphao interaction regulation, single point confirmation | shares compounds with RGS16-Gao | bead-based flow cytometry, RGS16-Galphao binding; actives lie on both sides | response (% of control binding), % at 10 µM | 4% of 1,700 active | AID 1838; in the data active = response below about 74% or above about 130%; inactive = in between;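 note: Galphao activated as the GDP aluminium fluoride complex binding bead-coupled RGS16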
RGS4-Gao confirm = confirmation of regulators of human RGS4-Galphao interaction; shares compounds with RGS16-Gao; RGS4-Galphao binding, multiplexed bead flow cytometry; actives lie on both sides; binding response (% of control), % at 10 µM; 4% of 1,700 active; AID 1840; in the data active = binding response below about 74% or above about 130%; inactive = in between
RGS19-Gao single = RGS19-Galphao interaction regulation, single point confirmation; response (percent of control binding), % at 10 µM; AID 1841; 5% of 1,700 active; bead-based flow cytometry RGS19-Galphao binding; actives lie on both sides; shares compounds with RGS16-Gao; in the data active = response below about 50% or above about 160%; inactive = in between
Each line names hits and unclear results; the compound was inactive in the other large screens (follow-up assays come after a bar, where shown); [ ] = remark or other dose. Unless noted, the rule behind the calls is not given here.

COCC(=O)Nc1cc(Cl)c(OC)cc1OC	none
FC(F)(F)C(F)(F)c1nnc2ccc(-n3ccnc3)nn12	none
CSC(=S)N(C)C1CCS(=O)(=O)C1 (stereo not drawn)	RGS16-Gao 25 | RGS4-Gao HTS 87 | Avidin counter inactive | RGS8-Gao confirm inactive | RGS7-Gao single inactive | RGS16-Gao conf inactive | RGS4-Gao confirm inactive | RGS19-Gao single inactive
Cn1c(SCC(=O)NCCN2C(=O)CSC2=O)nnc1-c1ccccc1	RGS7-Gao reg 213[activator], Avidin bead fluor 138 | RGS4-Gao HTS 124 | Avidin counter inactive | RGS8-Gao confirm inactive | RGS7-Gao single inactive | RGS16-Gao conf inactive | RGS4-Gao confirm inactive | RGS19-Gao single inactive
Cc1cc(C(=O)N2CCN(CCc3ccccc3)CC2)no1	RGS8-Gao 172[activator], RGS4-Gao reg 227[activator], RGS7-Gao reg 224[activator], RGS16-Gao 303[activator] (no result: Avidin bead fluor) | Avidin counter inactive | RGS8-Gao confirm inactive | RGS7-Gao single 58 | RGS16-Gao conf 70 | RGS4-Gao confirm 73 | RGS19-Gao single 39
CCOC(=O)c1ccc(NC(=O)C2(c3ccccc3)CCCC2)cc1	RGS8-Gao 144[activator] | RGS4-Gao HTS 131
O=C(c1cc2n(n1)C(C(F)(F)F)CC(c1ccco1)N2)N1CCN(c2ccccn2)CC1 (stereo not drawn)	none (no result: RGS8-Gao, RGS4-Gao reg, RGS7-Gao reg, RGS16-Gao, Avidin bead fluor) | Avidin counter inactive | RGS8-Gao confirm inactive | RGS7-Gao single inactive | RGS16-Gao conf inactive | RGS4-Gao confirm inactive | RGS19-Gao single inactive
Cc1nc2ccccc2cc1C(=O)Nc1ccccc1Cl	RGS7-Gao reg 157[activator] | RGS4-Gao HTS 148 | Avidin counter inactive | RGS8-Gao confirm inactive | RGS7-Gao single inactive | RGS16-Gao conf inactive | RGS4-Gao confirm inactive | RGS19-Gao single inactive
CNc1nc(-c2ccc3c(c2)CCN3C(=O)c2ccccc2C)cs1	RGS8-Gao 59 | RGS4-Gao HTS 84 | Avidin counter inactive | RGS8-Gao confirm inactive | RGS7-Gao single inactive | RGS16-Gao conf inactive | RGS4-Gao confirm inactive | RGS19-Gao single inactive
CCC1=NN(C(=O)CCc2ccc3c(c2)OCO3)C(O)(C(F)(F)F)C1 (stereo not drawn)	none
Cc1nnsc1-c1onc(C)c1C(=O)O/N=C/c1ccc(Cl)cc1	RGS7-Gao reg inconclusive (no result: GSH bead fluor)
Cc1c(C(=O)C(=O)NCc2ccco2)c2ccccc2n1C	RGS7-Gao reg inconclusive
CCOC(=O)C1=C(C)NC(C)=C(C(=O)OCCNC(=O)c2cccnc2)C1c1cccc([N+](=O)[O-])c1 (stereo not drawn)	RGS16-Gao 213.2[activator] | RGS4-Gao HTS 108.3 | Avidin counter inactive | RGS8-Gao confirm inactive | RGS7-Gao single 70.3 | RGS16-Gao conf inactive | RGS4-Gao confirm inactive | RGS19-Gao single inactive
COc1cc(OC)cc(-c2n[nH]c(=S)n2-c2ccc3c(c2)OCO3)c1	RGS16-Gao 21 | RGS4-Gao HTS 101 | Avidin counter inactive | RGS8-Gao confirm inactive | RGS7-Gao single inactive | RGS16-Gao conf inactive | RGS4-Gao confirm inactive | RGS19-Gao single inactive
Cc1ccc(S(=O)(=O)N2CCOCC2)cc1C(=O)NCCCn1ccnc1	none
Cc1cccc2sc(NC(=O)C3CCCO3)nc12 (stereo not drawn)	none
Cc1ccc(C(C)C)c(OCc2nn(CC(=O)c3ccc(Cl)cc3)c3[n+]2CCCCC3)c1	none
